From PubChem BioAssay (NCATS)
Records with an inconclusive call do not appear. The source made the active and inactive calls. Calls follow the shape of the dose curve; as a rule, active = well fitted curve in the direction sought with a large enough effect; inconclusive = small, poorly fitted or top-dose-only effect, or another doubt; inactive = no such curve, though single readings can be large; an effect the other way counts as inactive or inconclusive.

How the values were obtained:
[1] = biological target: Glutathione peroxidase 1 (Homo sapiens) (UniProt P07203); experiment: Primary qHTS Assay for Inhibitors of Recombinant Selenoprotein Glutathione Peroxidase 1 (GPX1) (AID 1845191); also: nearly all actives have a fitted effect of over 65% in size; as to activity, negative = inhibition: % is scaled to controls: 0 for no effect and ±100 for the full control effect
Procedure, shortened: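 GPX1 10 nM, GR 100 nM, GSH 1 mM, NADPH 0.5 mM, CHP 0.5 mM (final). 30-min cpd preincubation, RT. Ex340/Em450 read t=0, t=15 min.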

[2] = biological target: Phospholipid hydroperoxide glutathione peroxidase GPX4 (Homo sapiens) (UniProt P36969); experiment: Primary qHTS Assay for Inhibitors of Recombinant Selenoprotein Glutathione Peroxidase 4 (GPX4) (AID 1845192); also: nearly all actives have a fitted effect of over 65% in size; as to activity change, negative = inhibition: series mostly up to about 50 µM; % is scaled to controls: 0 for no effect and ±100 for the full control effect
Procedure, shortened: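 qHTS, GR-coupled: GPX4 200 nM + cpd 30 min RT → GSH 1 mM, NADPH 0.5 mM, GR 100 nM → CHP 0.5 mM start; fluor 340/450 at t0 and t15 min; no-enzyme wells as control.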

[3] = biological target: Luciferin 4-monooxygenase (Photinus pyralis) (UniProt P08659); experiment: Primary firefly luciferase (FLuc) qHTS assay for identification of artifact compounds. (AID 1845220); also: nearly all actives have a fitted effect of over 60% in size;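 as to activity change, negative = inhibition: series mostly up to about 54 µM; plate controls were DMSO vehicle for no effect and no enzyme for full effect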
Procedure, shortened: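 qHTS, 15 min compound preincubation with substrate (10 uM luciferin, 10 uM ATP) at RT, then 10 nM FLuc; 5 min; luminescence; % inhibition vs no-enzyme/DMSO controls, 4-parameter Hill fit.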

[4] = Primary fluorescence-based thiol-reactive (MSTI) qHTS assay for identification of artifact compounds. (AID 1845221); also: nearly all actives have a fitted effect of over 65% in size; also: potency is read from the fitted curve at half-maximal effect;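 as to activity change, negative = thiol reactive: series mostly up to about 54 µM; thiol-reactive compounds lower the probe fluorescence signal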
Procedure, shortened: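 First, 4 uM MSTI in 2% DMSO/PBS pH 7.4 was dispensed; next, compounds were added; then plates sat 1 h at room temperature without light. Finally, emission at 598 nm was recorded.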

[5] = test system: Nanoluciferase (engineered Oplophorus gracilirostris luciferase); experiment: Primary Nanoluciferase (NLuc) qHTS assay for identification of artifact compounds. (AID 1845222); also: series mostly up to about 54 µM
Procedure, shortened: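 Luminescence read-out of secreted NLuc in S16 cell conditioned medium (1:55); compounds tested with 15 min RT preincubation, then Nano-Glo substrate 1:100, 5 min. % inhibition vs no-enzyme and DMSO controls, 4-parameter Hill fit.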

[6] = Primary redox qHTS assay for identification of artifact compounds. (AID 1845223); also: potency is read from the fitted curve at half-maximal effect;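 as to redox activity (% of DA3003): 0% = DMSO and 100% = reference compound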
Procedure, shortened: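 Redox-cycling detection via DTT (250 uM final) oxidation coupled to Amplex Red (25 uM)/HRP (250 mU/mL) in HBSS. 15 min preincubation plus 30 min after DTT, room temperature. Ex/Em 525/598 nm; 4-parameter Hill fit against DMSO and 10 uM DA3003.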

Sequence of Glutathione peroxidase 1 (Homo sapiens) (P07203 whole entry, looked up): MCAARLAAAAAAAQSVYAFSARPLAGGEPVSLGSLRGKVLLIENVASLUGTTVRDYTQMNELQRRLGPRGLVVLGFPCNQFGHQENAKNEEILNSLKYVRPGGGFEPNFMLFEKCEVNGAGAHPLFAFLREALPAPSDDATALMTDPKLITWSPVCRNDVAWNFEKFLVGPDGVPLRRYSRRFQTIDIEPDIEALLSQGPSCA
Sequence of Phospholipid hydroperoxide glutathione peroxidase GPX4 (Homo sapiens) (P36969 whole entry, looked up): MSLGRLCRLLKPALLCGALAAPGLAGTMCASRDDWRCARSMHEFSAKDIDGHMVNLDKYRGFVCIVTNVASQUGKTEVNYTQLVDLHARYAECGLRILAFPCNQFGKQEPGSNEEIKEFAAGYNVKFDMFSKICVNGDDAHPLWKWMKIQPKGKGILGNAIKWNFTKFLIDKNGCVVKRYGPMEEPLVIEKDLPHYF

OCCc1ccc(O[C@@H]2O[C@H](CO)[C@@H](O)[C@H](O)[C@H]2O)cc1
inactive: Potency [1] | Potency [2] | Potency [3] | Potency [4] | Potency [5] | Potency [6]

CC(=O)N[C@H]1[C@H](O[C@H]2CC[C@@]3(C)C(CC[C@]4(C)C3CC=C3[C@@H]5CC(C)(C)CC[C@]5(C(=O)OC5OCC(O)C(O)C5O)CC[C@]34C)C2(C)C)O[C@H](COC2OC(C)C(O)C(OC3OC(C)C(O)C(O)C3O)C2O)[C@@H](O)[C@@H]1O (stereo not given in full)
inactive: Potency [1] | Potency [2] | outcome [3] inactive [at 11.6 µM] | activity change, negative = thiol reactive [4] 127% [at 11.5 µM] | activity, negative = inhibition [5] 4.87% [at 11.6 µM] | redox activity (% of DA3003) [6] 3.21% [at 11.5 µM]

COC(=O)C1=CO[C@@H](O[C@@H]2O[C@H](CO[C@@H]3O[C@H](COC(=O)/C=C/c4cc(OC)c(O)c(OC)c4)[C@@H](O)[C@H](O)[C@H]3O)[C@@H](O)[C@H](O)[C@H]2O)[C@@H]2C(CO)=CC[C@H]12
inactive: Potency [1] | Potency [2] | Potency [3] | Potency [5] | Potency [6]
active: Potency [4] 7.93 µM

CC1(C)CC(NC(=O)C(=O)Nc2ccc(Br)cc2)CC(C)(C)N1
inactive: Potency [1] | Potency [2] | Potency [3] | Potency [4] | Potency [5] | Potency [6]

C/C1=C\CC[C@]2(C)O[C@@H]2[C@H](O)[C@H](C(C)C)[C@H](OC(=O)/C=C/c2ccccc2)C1
inactive: Potency [1] | Potency [2] | Potency [3] | Potency [4] | Potency [5] | Potency [6]

O=C(CC(c1ccccc1)c1ccccc1)N1CCN(C(c2ccccc2)c2ccccc2)CC1
inactive: Potency [1] | Potency [2] | Potency [3] | Potency [4] | Potency [5] | Potency [6]

CC1=CC(=O)C2C(C)(C)CCC[C@]2(C)[C@H]1CO (stereo not given in full)
inactive: Potency [1] | Potency [2] | Potency [3] | Potency [4] | Potency [5] | Potency [6]

CC(C)=CCC/C(C)=C/CO[C@@H]1O[C@H](CO)[C@@H](O)[C@H](O)[C@H]1O
inactive: Potency [1] | Potency [2] | Potency [3] | Potency [4] | Potency [5] | Potency [6]

C[C@@H]1CCC2C(C)(C)[C@H](O)CC[C@]2(C)[C@@]12Cc1c(O)cc3c(c1O2)CNC3=O (stereo not given in full)
inactive: Potency [1] | Potency [2] | Potency [3] | Potency [4] | Potency [5] | Potency [6]

OC[C@H]1O[C@@H](OC(CCCCc2ccc(O)cc2)CCc2ccc(O)cc2)[C@H](O)[C@@H](O)[C@@H]1O (stereo not given in full)
inactive: Potency [1] | Potency [2] | Potency [3] | Potency [4] | Potency [5] | Potency [6]

CC1CC(O)C2(OC1=O)OC1C(O)C3C4CCC5CC(OC6OC(CO)C(O)C(O)C6OC6OC(C)C(O)C(O)C6O)CCC5(C)C4CCC3(C)C1C2C (stereo not given)
inactive: Potency [1] | Potency [2] | Potency [3] | Potency [4] | Potency [5] | Potency [6]

CC(=O)O[C@H]1C[C@@]2(C)[C@@H](CC[C@H]3[C@@]4(C)C=CC(=O)[C@@H](C)[C@@H]4[C@H](O)C(=O)[C@@]32C)/C1=C(/CCC=C(C)C)C(=O)O
inactive: Potency [1] | Potency [2] | Potency [3] | Potency [4] | Potency [5] | Potency [6]

N#C[C@@H]1C[C@H](F)CN1C(=O)CNC1[C@H]2CN(C(=O)c3ccc(F)cc3)C[C@@H]12 (stereo not given in full)
inactive: Potency [1] | Potency [2] | Potency [3] | Potency [4] | Potency [5] | Potency [6]

COC(=O)c1cc(OC)cc(OC)c1C(=O)c1c(OC)cc2c(c1O)C1CCCC(C)(O2)O1 (stereo not given)
inactive: Potency [1] | Potency [2] | Potency [3] | Potency [4] | Potency [5] | Potency [6]

C=C1C(=O)OC2CC3(C)C(CC12)C(C)=CC(O)C3OC(C)=O (stereo not given)
inactive: Potency [1] | Potency [2] | Potency [3] | Potency [5] | Potency [6]
active: Potency [4] 5.85 µM

CC(C)[C@H]1CC[C@@]2(O)COC(=O)[C@H]2[C@@H]1/C=C(\CO)C(=O)O
inactive: Potency [1] | Potency [2] | Potency [3] | Potency [4] | Potency [5] | Potency [6]

COC(=O)c1c(C)cc(OC(=O)c2c(C)cc(OC)cc2OC)cc1O[C@@H]1O[C@H](CO)[C@@H](O)[C@H](O)[C@H]1O
inactive: Potency [1] | Potency [2] | Potency [3] | Potency [4] | Potency [5]
active: Potency [6] 2.92 µM

CC1=C(CO)C(=O)O[C@@H]([C@@H](C)[C@H]2CC[C@H]3[C@@H]4C[C@H]5O[C@]56[C@@H](O)C=CC(=O)[C@]6(C)[C@H]4CC[C@]23C)C1
inactive: Potency [1] | Potency [2] | Potency [3] | Potency [4] | Potency [5] | Potency [6]

NC1CCC(Nc2cc(-c3cccc(NCc4cccc(F)c4)n3)c(Cl)cn2)CC1 (stereo not given)
inactive: Potency [1] | Potency [2] | Potency [3] | Potency [4] | Potency [5] | Potency [6]

O=C(Nc1c(-c2cccs2)nc2ccccn12)c1ccc(Cl)cc1
inactive: Potency [1] | Potency [2] | Potency [3] | Potency [4] | Potency [5] | Potency [6]

CN(C)C1CCN(C(=O)c2ccc(NC(=O)Nc3ccc(-c4nc(N5CCOCC5)nc(N5CCOCC5)n4)cc3)cc2)CC1
inactive: Potency [1] | Potency [2] | Potency [3] | Potency [4] | Potency [5] | Potency [6]

Cc1[nH]c2ccccc2c1CCNC(=O)c1ccccc1F
inactive: Potency [1] | Potency [2] | Potency [3] | Potency [5] | Potency [6]
active: Potency [4] 4.23 µM

O=C(Nc1nc2ccccc2n1CCc1ccccc1)c1ccccc1
inactive: Potency [1] | Potency [2] | Potency [3] | Potency [4] | Potency [5] | Potency [6]

C/C=C1\[C@H](O[C@@H]2O[C@H](CO)[C@@H](O)[C@H](O)[C@H]2O)OC=C(C(=O)OC)[C@H]1CC(=O)O
inactive: Potency [1] | Potency [2] | Potency [3] | Potency [4] | Potency [5] | Potency [6]

C[C@@]12C[C@]3(O)O[C@H](O1)[C@]1(COC(=O)c4ccccc4)[C@H]3C[C@@]12O[C@@H]1O[C@H](CO)[C@@H](O)[C@H](O)[C@H]1O
inactive: Potency [1] | Potency [2] | Potency [3] | Potency [4] | Potency [5] | Potency [6]

COc1c2c(c(C)c3c1C(=O)OC3)O[C@@]1(C)CC(O)C(C(C)(C)O)[C@](C)(CCC(=O)O)[C@H]1C2 (stereo not given in full)
inactive: Potency [1] | Potency [2] | Potency [3] | Potency [4] | Potency [5] | Potency [6]

C[C@@H]1N[C@H]2N(C1=O)c1ccccc1[C@@]2(O)C[C@@H]1C(=O)N[C@@H](C)c2nc3ccccc3c(=O)n21
inactive: Potency [1] | Potency [2] | Potency [3] | Potency [4] | Potency [5] | Potency [6]

C[C@H]1CC(=O)Nc2cccc(-c3cnn(C(C)(C)C)c3)c2N1
inactive: Potency [1] | Potency [2] | Potency [3] | Potency [4] | Potency [5] | Potency [6]

O=C1C=CC2OC(c3ccccc3)C(O)C2O1 (stereo not given)
inactive: Potency [1] | Potency [2] | Potency [3] | Potency [5] | Potency [6]
active: Potency [4] 23.8 µM

C=C1C(=O)O[C@H]2C1[C@H](OC(=O)/C(=C/CO)COC(=O)/C(C)=C/CO)CC(=C)[C@@H]1CC(=O)[C@@H](C)[C@@H]12 (stereo not given in full)
inactive: Potency [1] | Potency [2] | Potency [3] | Potency [4] | Potency [5] | Potency [6]

CC(Oc1cc(-n2cnc3ccc(CN4CCN(C)CC4)cc32)sc1C(N)=O)c1ccccc1C(F)(F)F (stereo not given)
inactive: Potency [1] | Potency [2] | Potency [3] | Potency [4] | Potency [5] | Potency [6]

O=C(Nc1ccc(S(=O)(=O)Nc2ccccc2Cl)c(Cl)c1)c1ccccn1
inactive: Potency [1] | Potency [2] | Potency [3] | Potency [4] | Potency [5] | Potency [6]

C=C1C(=O)O[C@H]2[C@H]1CC/C(C)=C/CC[C@@]1(C)O[C@@H]21
inactive: Potency [1] | Potency [2] | Potency [3] | Potency [4] | Potency [5] | Potency [6]

CCOC(=O)Nc1cc(-c2ccc(C)c(NS(C)(=O)=O)c2)nn2c(C)nnc12
inactive: Potency [1] | Potency [2] | Potency [3] | Potency [4] | Potency [5] | Potency [6]

CC1(C)C2CC=C(COC3OC(COC4OCC(O)(CO)C4O)C(O)C(O)C3O)C1C2 (stereo not given)
inactive: Potency [1] | Potency [2] | Potency [3] | Potency [4] | Potency [5] | Potency [6]

CC1=C(C(=O)O)/C(=C/CO[C@@H]2O[C@H](COC(=O)/C=C/c3ccc(O)cc3)[C@@H](O)[C@H](O)[C@H]2O)C(O)C1 (stereo not given in full)
inactive: Potency [1] | Potency [2] | Potency [3] | Potency [5] | Potency [6]
active: Potency [4] 1.46 µM

C=C(C)C1CCC2(C(=O)O)CCC3(C(=O)O)C(CCC4C5(C)CCC(O)C(C)(C(=O)O)C5CCC43C)C12 (stereo not given)
inactive: Potency [1] | Potency [2] | Potency [3] | Potency [4] | Potency [5] | Potency [6]

CCCOc1ccc(-c2nc(OC)c3ccccc3n2)cc1
inactive: Potency [1] | Potency [2] | Potency [3] | Potency [4] | Potency [5] | Potency [6]

C[C@@H]1O[C@@H](O[C@H]2[C@H](OC(=O)[C@]34CCC(C)(C)C[C@H]3C3=CCC5[C@@]6(C)C[C@H](O)[C@H](O[C@@H]7O[C@H](CO)[C@@H](O)[C@H](O)[C@H]7O)[C@@](C)(CO)C6[C@H](O)C[C@@]5(C)[C@]3(C)CC4)OC[C@H](O)[C@@H]2O)[C@H](O)[C@H](O)[C@H]1O[C@@H]1OC[C@@H](O)[C@H](O[C@@H]2OC[C@](O)(CO)[C@H]2O)[C@H]1O (stereo not given in full)
inactive: outcome [1] inactive [at 9.52 µM] | outcome [2] inactive [at 9.73 µM] | activity change, negative = inhibition [3] 1.22% [at 11.6 µM] | activity change, negative = thiol reactive [4] 350% [at 11.5 µM] | activity, negative = inhibition [5] 0% [at 11.6 µM] | redox activity (% of DA3003) [6] 8.55% [at 11.5 µM]

C[C@@H]1O[C@@H](OC[C@H]2O[C@@H](Oc3cc(O)cc4c3C(=O)C(O)(Cc3ccc(O)cc3)O4)[C@H](O)[C@@H](O)[C@@H]2O)[C@H](O)[C@H](O)[C@H]1O (stereo not given in full)
inactive: Potency [1] | Potency [2] | Potency [3] | Potency [4] | Potency [5] | Potency [6]
